From PubChem BioAssay
Rows were chosen to be rich in hits. Some 2.4% of all compounds tested hit in one or more screens of this group.
Pol beta inh: qHTS Assay for Inhibitors of DNA Polymerase Beta; AID 485314, 2010; Potency, µM (highest dose often 114 µM), for the others: at the top dose activity change, negative = inhibition, hits mostly inhibitors; 340,000 compounds, 1.3% hits; Pol beta primer extension/strand displacement, fluorescence kinetic; also: % is scaled to controls: 0 for no effect and ±100 for the full control effect
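Human Pol beta at 10 nM; strand-displacement substrate 50 nM final. Compound exposure 15 min at room temperature before start, reaction 10 min at room temperature.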
Pol iota inh: qHTS for Inhibitors of Polymerase Iota; DNA polymerase iota (Homo sapiens), Q9UNA4; Pol iota fluorescent replication assay, 10 min; 390,000 compounds, 1% hits; Potency, µM (titrated, usually from 115 µM), for inactives: at the highest dose activity, negative = inhibition, usual class: inhibitors
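Pol iota at 10 nM preincubated 15 min with compounds at room temperature; reaction started with fluorescent substrate, 50 nM final. Fluorescence read kinetically at 0 and 10 min; buffer-only wells as negative control.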
WRN helicase inh: qHTS for Inhibitors of WRN Helicase | AID 651768, 2012 | 360,000 compounds, 0.46% hits | WRN helicase unwinding, fluorescent forked duplex, kinetic | Bifunctional 3'-5' exonuclease/ATP-dependent helicase WRN (Homo sapiens), Q14191 | Potency, µM (titrated, usually from 114 µM), without a hit: at the highest dose activity change, negative = inhibition, usual class: inhibitors; also: % is scaled to controls: 0 for no effect and ±100 for the full control effect; nearly all actives have a fitted effect of over 55% in size
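Primary qHTS, 1536-well format. 20 nM WRN + compound, 15 min RT; start with 100 nM forked fluorophore/quencher duplex, 2 mM ATP (final); kinetic read ex 525/em 598 nm.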
Pol eta inh: qHTS for Inhibitors of Polymerase Eta. recombinant Pol eta, fluorescent DNA replication assay. Potency, µM (top dose mostly 114 µM), inactives show top-dose activity change, negative = inhibition, hits mostly inhibitors. 390,000 compounds, 1.2% hits; also: % is scaled to controls: 0 for no effect and ±100 for the full control effect
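Pol eta (10 nM) was preincubated with compounds for 15 min at room temperature, after which fluorescent replication substrate (50 nM final) was added to start the reaction. Fluorescence was read kinetically at 0 and 10 min.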
POLK inh: qHTS for Inhibitors of Polymerase Kappa | DNA polymerase kappa (Homo sapiens), Q9UBT6 | purified Pol kappa, fluorescent DNA synthesis assay, 10 min | Potency, µM (doses to about 107 µM), for the others: top-dose activity, negative = inhibition, actives largely listed as inhibitors | 400,000 compounds, 0.53% hits | AID 588579, 2011; also: % is scaled to controls: 0 for no effect and ±100 for the full control effect
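Activity was followed as the change in fluorescence between reads at 0 and 10 min after starting the reaction with 50 nM substrate. Beforehand, 10 nM polymerase had been preincubated with compound for 15 min at room temperature.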
FEN1 inhibitor: qHTS Assay for the Inhibitors of Human Flap endonuclease 1 (FEN1). P39748. Recombinant FEN1 flap cleavage, fluorescence, 15 min. Potency, µM (top dose mostly 114 µM), inactives show at the highest dose activity change, negative = inhibition, hits mostly inhibitors. 390,000 compounds, 0.35% hits; also: % is scaled to controls: 0 for no effect and ±100 for the full control effect; nearly all actives have a fitted effect of over 65% in size
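In this screen, 50 nM flap DNA substrate was added to 10 nM FEN1 pretreated with compound for 15 min at room temperature; cleavage was followed with reads at 0 and 15 min, and Hill fitting gave concentration–response parameters.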
* marks the source's active call; other numbers are inactive results; ? = inconclusive; · = no result given; [ ] = dose if it differs, or a comment. Calls follow the shape of the dose curve; as a rule, active = well fitted curve in the direction sought with a large enough effect; inconclusive = small, poorly fitted or top-dose-only effect, or another doubt; inactive = no such curve, though single readings can be large; an effect the other way counts as inactive or inconclusive. Potency is read from the fitted curve at half-maximal effect.

SMILES	Pol beta inh	Pol iota inh	WRN helicase inh	Pol eta inh	POLK inh	FEN1 inhibitor
CC1=C(c2ccc(C)cc2)S(=O)(=O)NC1=NCCCN1CCN(c2ccccc2F)CC1	-3%	21%	·	5%	-1%	2%
C[C@@H]1OC(OC2CC[C@@]3(C)C(CC[C@@]4(C)C3CC=C3C5CC(C)(C)CC[C@]5(C(=O)OC5OCC(O)[C@@H](O)[C@@H]5OC5O[C@@H](C)[C@H](O[C@H]6OC(CO)C(O)C(O)C6O)C(O)C5O)C(O)C[C@@]34C)C2(C)C)C(O)C(O)[C@H]1OC1OCC(O)C(O)[C@H]1O (some centres not stated)	·	·	·	·	25µM*	·
COc1ccc(/C=N/NC(=O)c2cc3cc(OC)c(OC)cc3[nH]2)cc1	6.3µM*	-22%	?	?	-76%	-31%
CCN(Cc1ccccc1)S(=O)(=O)c1ccc2[nH]c3c(c2c1)CCCCC3	1%	-15%	·	-6%	-16%	-1%
Cc1ccc(N2C(=O)[C@@H]3[C@H](C2=O)C2c4ccccc4C=CN2[C@@H]3C(=O)c2ccco2)c(C)c1 (some centres not stated)	21%	?	-28%	28µM*	-23%	-1%
O=C(NCc1ccco1)c1sc(=S)n2c1[nH]c(=O)c1ccccc12	50µM*	?	?	22µM*	?	?
COc1cccc(/C=C(/C#N)c2ccc(F)cc2)c1OCc1cccc(C(=O)O)c1	40µM*	?	-21%	?	-28%	-2%
CN(C)[C@@H]1C(=O)C(C(=O)NCN2CCCC2)=C(O)[C@@]2(O)C(=O)C3=C(O)c4c(O)cccc4[C@@](C)(O)C3CC12 (some centres not stated)	0.5µM*	·	·	·	·	·
O=c1cc(-c2c(O)c3ccccc3n(Cc3ccccc3)c2=O)[nH][nH]1	8.9µM*	?	?	?	79µM*	?
Cc1cc(O)c(C(C)C)cc1N=Cc1ccccc1O	24%	20µM*	1%	-7%	-12%	?
COc1ccc(C2C(C(=O)/C=C/c3ccco3)=C(O)C(=O)N2CCN2CCOCC2)cc1 (configuration not stated)	?	20µM*	-21%	-28%	-24%	1%
CC1(C)SC2C(N3C(=O)C(c4ccccc4)NC3(C)C)C(=O)N2C1C(=O)O (configuration not stated)	·	·	·	·	7.1µM*	·
C=C1C=C(C)n2ncc(C(=O)Nc3cccc4cnccc34)c2N1	·	79µM*	·	·	?	?
COc1ccccc1C(=O)CC(=O)c1ccccc1	-4%	1%	-9%	-3%	-12%	-11%
Cc1oc2c(c1C(=O)O)C(=O)c1ccccc1C2=O	3%	?	3%	-29%	-17%	11%
Cc1ccc2nc(Nc3ccc(F)cc3)c3nncn3c2c1	32µM*	6%	-3%[57.1 µM]	-17%	3%	15%
O=Cc1cccn1-c1cccc([N+](=O)[O-])c1	?	13%	2%	7%	-2%	-5%
CC(=O)N1c2ccccc2CC1C(=O)N1CCN(c2cccc(Cl)c2)CC1 (configuration not stated)	-1%	34%	·	-23%	-7%[60.1 µM]	15%
C/C(=N\Nc1nc(-c2cc(C)ccc2C)cs1)c1cc2ccccc2oc1=O	50µM*	10%	-33%	-4%	-24%	-2%
O=c1[nH]c2ccc(Br)cc2o1	·	52%	1%	-11%	-9%	-8%
Cc1cc2nc(NC3=NCN(CCN4CCOCC4)CN3)nc(C)c2cc1C	2%	·	·	·	·	·
Cc1cc(-c2ccccc2)nc2cc(C(=O)Nc3cc(C(F)(F)F)ccc3Cl)nn12	?	-21%	·	?	1%	-13%
Cc1ccc(C2C=C(c3ccccc3)Nc3nc(NS(=O)(=O)c4ccccc4)nn32)cc1 (configuration not stated)	18%	-2%	·	?	2%	-2%
